Results as given in PMC12136788.
In all, about 24,000 sequences were measured (“enrichment r”: median about 0.99, highest 2% from about 3.7 on). A selection follows.

T1: UNK ZnF1-3 (human, UniProt Q9C0B0 31-174)
T1 sequence: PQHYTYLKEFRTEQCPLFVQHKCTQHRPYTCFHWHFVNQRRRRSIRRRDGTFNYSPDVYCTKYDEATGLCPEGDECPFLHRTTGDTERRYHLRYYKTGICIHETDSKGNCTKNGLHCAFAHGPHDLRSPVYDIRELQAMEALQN

B1: chr3:49066234:49066235:-_ENSG00000178035_ENST00000326739|hu_hu|FALSE|FALSE (ssRNA)
RNA: GGGAGUUCUACAGUCCGACGAUCAGAAGUCAGGUCCACCUGGUCUGCAGUGAAGUCGAUGUACCCAGGGAGAAUGAGAAAGUCAUUGUAGGUGAGGCCGUCUCCGCAGUUGAAGAGCUGCUGUGCUGUGAGUCCGUCGUCUGGCAACAGAGGAUUGAGCAUCA
B2: chr8:87366250:87366251:-_ENSMUSG00000003814_ENSMUST00000003912|mus_mus|FALSE|FALSE (ssRNA)
RNA: GGGAGUUCUACAGUCCGACGAUCGAGCAGAUGAAAUCUCAAGCCUAGGGCUUCUCCUCUACACCCCUGUUCCUAGAGUUGGAGGGUAGUGACCAAAAGAUGGAGAAAGGGAGGGACAGAAGGAAAAGAUGUUGAUUCAAAAAUCAACAGAGGAUUGAGCAUCA
B3: chr7:75932113:75932114:+_ENSG00000106211_ENST00000248553|hu_hu|hu_hu_hu_mus_False|28_98 (ssRNA)
RNA: GGGAGUUCUACAGUCCGACGAUCCUGCGACCACUCAUCCGGCAGCCGGGGCACCCCGAAAGCUUGAUCGAAGAGGCGGCUGUGUGCAGGGUACCAGUCCCGGAAUGCCCAGCUGGGCGGGCUCCGCAGCAGCGAGAAGGGCACCAACAGAGGAUUGAGCAUCA
B4: chr4:88367131:88367132:-_ENSMUSG00000070923_ENSMUST00000094993|mus_hu|motif|central (ssRNA)
RNA: GGGAGUUCUACAGUCCGACGAUCUUGGUAAUUGCUAGCUUCCAAAAGCAAAUUCACGCAGGUAUUGUCUGUUCUCAUGAAAUCGGCUGUCUGCACGUAAUUGAUGAGAUCCUGUGGUGUCAUCAGUGGAAAUCGAAUAUUCUUCAACAGAGGAUUGAGCAUCA
B5: chr8:104447970:104447971:+_ENSG00000164934_ENST00000297579|hu_hu|hu_hu_hu_mus_False|48_108 (ssRNA)
RNA: GGGAGUUCUACAGUCCGACGAUCAUAUACCUCCCUGCUUCGGCUCUUGUCCACAGGAAAGAUUCUAAUAGACUUAUCAAAGCUGGCAGACACAAACUCCUUCCCAGUGGGAGAGUAGUCCACAUCAAGUACUGCAGACACGUGCAACAGAGGAUUGAGCAUCA
B6: 31532532_31534450_220_CDS_ENSG00000082213_ENST00000325366|human|control|control (ssRNA)
RNA: GGGAGUUCUACAGUCCGACGAUCGAAAUGUAAAAAACUUACAUUACUGGCAGGAAGAUGCUUUGAGCCUAUGGCCCGGUAUAUAAAGGGUAGAACCUCCUGAUGAUCCUCCACCACCCACACUGGGAGCUUGGGGUAACGCCGCAACAGAGGAUUGAGCAUCA
B7: chr6:117881578:117881579:-_ENSG00000047932_ENST00000052569|hu_hu|motif|central (ssRNA)
RNA: GGGAGUUCUACAGUCCGACGAUCUUUAAUGUAGAAGAUGCCAUCUUUAUUUACAGGCUAAUAAAAAAAUAUUAAACUCAACGGGAUAUAAUACAUUAUCAUAAAUGCAAUAGAUUUGAGGCCAACCAUAAGUGUAAGACUGGACAACAGAGGAUUGAGCAUCA
B8: chr3:144353948:144353949:-_ENSMUSG00000037062_ENSMUST00000163279|mus_hu|FALSE|FALSE (ssRNA)
RNA: GGGAGUUCUACAGUCCGACGAUCACCAAACAACUCUGAAAAUAACCCAUCAAAACAUAAUAUUAAAAUCAUUUGAUUUCUGUUGGAAAACCAGGUAAACAUAGUUUAAAUGCGUUUUUGUCUAUGAAAGCAUUCAGAAAAUUCCAACAGAGGAUUGAGCAUCA
B9: chr7:134094464:134094465:+_ENSMUSG00000030683_ENSMUST00000106335|mus_hu|FALSE|FALSE (ssRNA)
RNA: GGGAGUUCUACAGUCCGACGAUCCUCCGUCUCCGUUUAUCUUUCCCUUUAAUUGUUUUUUUUUUUUUUUUUUUUUUCCUCGUAGGAGUCAGCAAAGAAAGACAAUUUCUCUGCCCCUUGGGAUGGAGGGGCAGAAUUGGGCUACAACAGAGGAUUGAGCAUCA
B10: chr19:3980662:3980663:-_ENSG00000167658_ENST00000309311|hu_mus|FALSE|FALSE (ssRNA)
RNA: GGGAGUUCUACAGUCCGACGAUCGAACACUCUACCAAAGGCAUAGAAGCGGCCUUUGUCAGAGGUUGGCACCAUCUUGGAAAUGUACAUCAUAAGUGGGCCUUUGGGGUCGCAGCUCUUAAUACCCAUGGCGGCCUCAUCGUCCAACAGAGGAUUGAGCAUCA
B11: chr16:45382771:45382772:-_ENSMUSG00000022661_ENSMUST00000163230|mus_mus|motif|central (ssRNA)
RNA: GGGAGUUCUACAGUCCGACGAUCGAGAGUGUUAUUGUGGGCCCAAUGGAUAGGGAGAGCAUGCUUUUGUAAAGAUGUGAACGGCUCACUAAGACUAACAAUAUUGCCUAAGUGCUAUAAAAAUAAGUUAAAUGGACACAUUACCAACAGAGGAUUGAGCAUCA
B12: chr6:44218825:44218826:+_ENSG00000096384_ENST00000371646|hu_hu|FALSE|FALSE (ssRNA)
RNA: GGGAGUUCUACAGUCCGACGAUCGUUGUUCUUUUUCUUCUUGUUCUCAAAAAGGUCAAAGGGAGCCCGACGAGGAAUAAAUAGCAAUGCCCUGAAUUCCAACUGACCUUCUACAGAAAAGUGCUUGACUGCCAAGUGGUCUUCCAACAGAGGAUUGAGCAUCA
B13: chr10:115881139:115881140:-_ENSG00000165813_ENST00000369287|hu_hu|motif|central (ssRNA)
RNA: GGGAGUUCUACAGUCCGACGAUCAUAAAAAUAUUUUCACCAGGGUAGCAUAUAUAACAACAUUUACAUUAUUAAGGAUUCGGUUUUUUUCUUUUACUGAUAAAUCUUGGUUUAAAUUUGCAUGUAACAAUUUUUAGAAAAUAACAACAGAGGAUUGAGCAUCA
B14: chr4:62795864:62795865:+_ENSMUSG00000028358_ENSMUST00000107415|mus_hu|motif|central (ssRNA)
RNA: GGGAGUUCUACAGUCCGACGAUCCAGAGUCUAAAUCAAAUCUGAAGAAACAAAAUGAACCCCCAAACAAGGUAAAAAUUGCGGAAAUGUUAGGGAGAGAAAUUAUUAGGGAGUGGAGACAGUAUCUAUACUUCUCUGAAAAAUCAACAGAGGAUUGAGCAUCA

What follows are binders tested against T1, UNK ZnF1-3 (assay: nsRBNS (natural sequence RNA bind-n-seq); RBNS binding buffer (assumed for nsRBNS): 25 mM Tris pH 7.5, 150 mM KCl, 3 mM MgCl2, 0.01% Triton X-100, 500 ug/ml BSA, 20 U/ml SUPERase-In, 4 C; UNK is unkempt and MSI1 is Musashi-1; names of the RNAs are library labels; protein concentration not given here; high values mean tight binding).

Binder	binding signal [enrichment R]
B1	1.62
B2	1.61
B3	0.901
B4	0.896
B5	1
B6	0.807
B7	1.5
B8	0.744
B9	1.16
B10	1.18
B11	2.47
B12	0.931
B13	2.85
B14	1.32
